Source: PubChem (National Center for Advancing Translational Sciences (NCATS))
TDP-43 yeast inh – rescues yeast growth from TDP-43 toxicity | TDP-43 expressing yeast growth rescue, BacTiter-Glo, 24 h | AID 652104 | Potency, µM (doses to about 46.1 µM), for inactives: at the top dose growth rescue (activation), most hits filed as activators | hit rate 1.8% among 410,000; further: % of control where 0% means no effect; nearly all actives have a fitted effect of over 50% in size
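Yeast cells expressing TDP-43 under galactose induction are exposed to compounds for 24 hr at 30 deg C. BacTiter-Glo luminescence measures growth, so protective compounds score as activators.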
FUS suppressor – rescues growth of FUS-expressing yeast | AID 1347120 | S. cerevisiae FUS-expressing, growth rescue, OD600, 24 h | Potency, µM (top dose mostly 76.6 µM), most hits filed as activators | hit rate 0.24% among 390,000;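 further: plate controls were DMSO vehicle for no effect and reference control for full effect; nearly all actives have a fitted effect of over 55% in size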
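Galactose (2%) drives FUS expression in yeast precultured in raffinose; seeding density OD 0.005. Test compounds incubated 24hr at 30C and 99% humidity before absorbance at 600 nm was measured.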
Abeta yeast res – restores growth of yeast expressing A-beta42 peptide. yeast expressing A-beta42, growth rescue, OD600, 48 h; response scale: 0% DMSO, 100% iron-clioquinol control. Potency, µM (top dose mostly 46.1 µM), hits mostly activators. hit rate 0.063% among 410,000. AID 1347071; further: nearly all actives have a fitted effect of over 55% in size
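Yeast growth medium received pinned compounds, then yeast cells expressing toxic A-beta were added; plates incubated at 30 C for 48 hr. Growth read as absorbance at 600 nm, normalized to DMSO and equimolar FeCl3 plus clioquinol controls.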
aSyn rescue – inhibitors of alpha-synuclein toxicity in yeast; Yeast expressing alpha-synuclein, growth rescue, BacTiter-Glo, 24 h; Potency, µM (titrated, usually from 46.1 µM), for the others: top-dose growth rescue (activation), actives largely listed as activators; hit rate 0.14% among 370,000; AID 652106; further: % of control where 0% means no effect; nearly all actives have a fitted effect of over 65% in size
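Galactose-induced alpha-syn yeast (OD600=0.02, raffinose-pregrown) + pinned cpd, 24 hr, 30 deg C; growth by BacTiter-Glo luminescence. Growth restoration scores as activation.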
* hit, by the source's call; i = inactive; ? = inconclusive; . = no result given; [ ] = remark or other dose. An excerpt weighted towards active compounds, which were near 2.1% of everything screened. The call rests on the fitted dose curve; in most records, active means well fitted curve in the direction sought with a large enough effect; inconclusive means small, poorly fitted or top-dose-only effect, or another doubt; inactive means no such curve, though single readings can be large; an effect the other way counts as inactive or inconclusive. Potency means the concentration at half of the fitted maximal effect.

SMILES | TDP-43 yeast inh | FUS suppressor | Abeta yeast res | aSyn rescue
Cc1ccc(-c2cc(O)cc3sc(=O)oc23)cc1C | 11µM* | i | . | -18%
Cc1ccc(OCc2nc3ccccc3n2C(C(=O)NC(C)(C)C)c2ccccc2)cc1 (stereo unspecified) | 7% | i | i | 2%
Cc1ccc(C)n1NC(=O)c1ccc(O)cc1 | -15% | i | i | 6%
O=C(NCc1c(O)ccc2ccccc12)c1ccccc1 | 20µM* | i | ? | 7%
O=C(NCc1ccc2c(c1)OCO2)C12CN(Cc3ccccc3)CC1C(c1cccc([N+](=O)[O-])c1)=NO2 (stereo unspecified) | -13% | 28µM* | i | -4%
Cc1ccc(CC(SCc2ccccc2)C(=O)O)cc1C (stereo unspecified) | 11µM* | i | i | 7%
O=C1C(Cl)=C(Nc2ccccc2O)C(=O)N1c1ccccc1 | 35µM* | i | i | -1%
CCOC(=O)C(=CNNc1cccc(Cl)c1)C(=O)OCC | 11µM* | i | i | 27%
O=C(COC(=O)Cc1c[nH]c2ccccc12)Nc1cc(S(=O)(=O)N2CCOCC2)ccc1Cl | 10% | 35µM* | i | 1%
Cc1cccc(Nc2nc(NCc3ccco3)nc(N)c2[N+](=O)[O-])c1 | 3% | i | i | 5%
CCOC(=O)c1ccc(NC(=S)N(CCN(C)C)C(C)c2ccncc2)cc1 (stereo unspecified) | 23% | i | i | 28µM*
COC(=O)c1cccc(NC(=O)Cn2cnc3c2c(=O)n(C)c(=O)n3C)c1 | -9% | i | i | -1%
CCc1ccc2nc(N3CCN(C(=O)c4ccco4)CC3)sc2c1 | 14µM* | ? | i | .
O=C(NC1CCN(C(=O)Nc2ccccc2Cl)CC1)c1cccc(F)c1 | 17% | i | i | 9%
O=C(CN(c1ccc([N+](=O)[O-])cc1)S(=O)(=O)c1ccccc1)N1CCCCC1 | 1% | i | i | 2%
NNC(=O)C1=NOC2COC3(CCN(c4ncccn4)CC3)OCC12 (stereo unspecified) | -26% | i | i | -5%
c1cncc(-c2cn(C[C@H]3CC[C@H](Cn4cc(-c5cccnc5)nn4)O3)nn2)c1 | 2% | i | i | -8%
Cc1ccc(/C=C/C(=O)OCC(=O)NCc2ccccc2)o1 | -3% | i | i | 2%
FC(F)(F)c1cccc(Sc2nc(-c3ccccc3)nnc2C(F)(F)F)c1 | 23% | i | i | 0%
CCc1ccc(C2=CC(c3cccc(OC)c3OC)n3c(nc4ccccc43)N2)cc1 (stereo unspecified) | 1% | i | i | .
O=C(NNC(=O)c1ccc(Cl)cc1Cl)c1csc(-c2cccnc2)n1 | 0% | i | i | 5%
COc1ccc(-c2nnc3sc(COc4ccc(C)cc4)nn23)cc1 | 9% | i | i | -9%
O=C(c1cc(-c2ccco2)on1)N1CCCc2ccccc21 | 6% | 35µM* | i | -2%
CC(=O)Nc1c(-c2ccc(C)cc2)nc2ncccn12 | . | i | . | .
COc1ccccc1N1CCN(C(=O)COc2cc(C)cc3oc(=O)cc(C)c23)CC1 | 18% | i | i | -5%
SMILES | TDP-43 yeast inh | FUS suppressor | Abeta yeast res | aSyn rescue
Cc1cc(C)c2c(c1)/C(=C/C(=O)c1ccc(Br)s1)C(=O)N2 | 18µM* | ? | i | -7%
O=C(NCCc1ccccc1)c1sc2ncccc2c1-n1cccc1 | 22µM* | i | i | .
O=C1C=C(NC2=CC3OC(c4ccccc4)OCC3OC2=O)CCC1 (stereo unspecified) | 13µM* | . | i | 18µM*
CCOc1ccc(C(=O)NC(=S)N(Cc2ccccc2)Cc2ccccc2)cc1 | -5% | i | i | -5%
Cc1sccc1/C=N/NC(=O)c1ccco1 | 14% | i | i | -11%
Nc1nc(N)c2[nH]c(-c3ccccc3)nc2n1 | 13µM* | i | i | -11%
CCNC(=O)C(=O)N/N=C/c1cc([N+](=O)[O-])ccc1O | 20µM* | i | i | ?
CN(C)S(=O)(=O)c1cccc(NC(=O)COC(=O)/C=C/c2ccc(Br)o2)c1 | -2% | i | i | 1%
Cc1cc(Cl)ccc1OCC(=O)Nc1ccccc1CO | 13% | i | i | 1%
CCOC(=O)Cn1c(=NC(=O)CSC(C)=O)sc2cc(F)ccc21 | ? | i | 6.3µM* | -1%
COc1ccc(CCn2c(C)cc(C(=O)CCl)c2C)cc1OC | 16µM* | i | i | -7%
O=C(Nc1ccc(Br)cc1Cl)c1ccc(OCC2CCCO2)cc1 (stereo unspecified) | 18µM* | i | i | 0%
N/C(=N\OC(=O)c1cnn(-c2ccccc2)c1C(F)(F)F)c1cc(C(F)(F)F)cc(C(F)(F)F)c1 | -9% | i | i | 0%
COCCN1C(=O)/C(=C/c2cc3c(cc2Br)OCO3)NC1=S | 20µM* | i | i | -5%
COCCN(C(=O)c1ccco1)c1nnc(-c2ccc(F)cc2)s1 | ? | ? | i | -8%
CCOc1cc(/C=C2\COc3ccccc3C2=O)cc(Br)c1OCC(=O)N(C)C | 22µM* | ? | i | ?
COc1cccc(C2=CC(c3ccccc3F)n3c(nc4ccccc43)N2)c1 (stereo unspecified) | ? | i | i | .
O=C(NNc1nc2cc3c(cc2s1)OCCO3)c1ccc(F)cc1 | 10µM* | i | ? | 0%
O=[N+]([O-])c1ccc2[nH]nc(-c3ccccc3)c2c1 | 5.6µM* | . | i | -7%
CCc1nc2ccc(C(=O)Nc3cc(-c4ccccc4)ccc3OC)cn2c1N(CC)CCN(C)C | 9% | i | i | -4%
CCOC(=O)c1nnn(-c2nc(N3CCCC3)nc(N3CCCC3)n2)c1-c1ccccc1 | 30% | i | i | -8%
CCOC(=O)NN=C1c2ccccc2-c2ccccc21 | 5µM* | i | i | -1%
COc1ccc(NC(=O)CN(C)C(=O)c2cn(-c3ccccc3)nc2-c2ccc(F)cc2)cc1 | 25µM* | ? | i | -11%
CCOC(=O)[C@H]1[C@H]2COc3ccc(Br)cc3[C@@H]2N2C(=O)N(c3ccccc3)C(=O)[C@@]12C | 16% | ? | i | 1%
Cc1ccc(-c2nc(C)sc2CC(=O)OCC(=O)Nc2ccc(F)c(Cl)c2)cc1 | 25µM* | i | ? | -6%
c1ccc(NC2=NCCN2CCCC2CCCCC2)cc1 | 0% | i | i | 16µM*
